# According to the supplement of paper PMC6555819:
# Columns and labels:
# Test in all cases: PBM binding z-score (relative to random genomic background probes); higher = stronger binding; sequences stand for … in GC…GCGATTGACAGCGTAGAATGAAGG
# [1] = tested on: FXR:RXRa (NR concentration 270 nM, RXRa partner concentration 90 nM)
# How it was run: (§1)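 Custom Agilent 4×180K protein-binding microarrays carried double-stranded probes, each with a 34-nt variable region. These regions held direct-repeat seeds, single-nucleotide variants, half-site ablations and random human genomic background sequences. Ligand-free nuclear receptor dimers were incubated on the arrays for 1 h, antibodies against each partner (one per run) detected binding, and scanned fluorescence was regression-normalized. Binding z-scores take the random background probes as reference.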
# [2] = tested on: LXRa:RXRa (NR concentration 270 nM, RXRa partner concentration 90 nM)
# How it was run: as §1
# [3] = tested on: LXRa homodimer (NR concentration 270 nM)
# How it was run: as §1
# [4] = tested on: LXRb:RXRa (NR concentration 270 nM, RXRa partner concentration 90 nM)
# How it was run: as §1
# [5] = tested on: LXRb homodimer (NR concentration 270 nM)
# How it was run: as §1
# [6] = tested on: PPARa:RXRa (NR concentration 270 nM, RXRa partner concentration 90 nM)
# How it was run: as §1
# [7] = tested on: PPARg:RXRa (NR concentration 180 nM, RXRa partner concentration 90 nM)
# How it was run: as §1
# [8] = tested on: PPARg:RXRa 270nM:90nM, anti-RXR (NR concentration 270 nM, RXRa partner concentration 90 nM)
# How it was run: as §1
# [9] = tested on: PPARg:RXRa 30nM:10nM, anti-RXR (NR concentration 30 nM, RXRa partner concentration 10 nM)
# How it was run: as §1
# [10] = tested on: PPARg:RXRa 90nM:30nM, anti-RXR (NR concentration 90 nM, RXRa partner concentration 30 nM)
# How it was run: as §1
# [11] = tested on: PPARg:RXRa DBDmut IVT, anti-RXR (DBD mutation: RXRa K156A/R161A, NR concentration 270 nM, RXRa partner concentration 90 nM)
# How it was run: as §1
# [12] = tested on: PPARg:RXRa IVT, anti-PPARg (NR concentration 270 nM, RXRa partner concentration 90 nM)
# How it was run: as §1
# [13] = tested on: PPARg DBDmut:RXRa IVT, anti-PPARg (DBD mutation: PPARg1 K132A/R137A, NR concentration 270 nM, RXRa partner concentration 90 nM)
# How it was run: as §1
# [14] = tested on: PPARg DBDmut IVT, anti-PPARg (DBD mutation: PPARg1 K132A/R137A, NR concentration 270 nM)
# How it was run: as §1
# [15] = tested on: PPARg homodimer (NR concentration 180 nM)
# How it was run: as §1
# [16] = tested on: PXR:RXRa (NR concentration 270 nM, RXRa partner concentration 90 nM)
# How it was run: as §1
# [17] = tested on: PXR homodimer (NR concentration 270 nM)
# How it was run: as §1
# [18] = tested on: RARa:RXR (NR concentration 270 nM, RXRa partner concentration 90 nM)
# How it was run: as §1
# [19] = tested on: RARa homodimer (NR concentration 270 nM)
# How it was run: as §1
# [20] = tested on: RARb:RXRa (NR concentration 270 nM, RXRa partner concentration 90 nM)
# How it was run: as §1
Sequence,PBM binding z-score [1],PBM binding z-score [2],PBM binding z-score [3],PBM binding z-score [4],PBM binding z-score [5],PBM binding z-score [6],PBM binding z-score [7],PBM binding z-score [8],PBM binding z-score [9],PBM binding z-score [10],PBM binding z-score [11],PBM binding z-score [12],PBM binding z-score [13],PBM binding z-score [14],PBM binding z-score [15],PBM binding z-score [16],PBM binding z-score [17],PBM binding z-score [18],PBM binding z-score [19],PBM binding z-score [20]
GCTGCTAGGTCAGGTTGGTCAGCTACCGGGTACG,1.12,0.526,-0.544,0.265,-0.337,1.4,0.0957,0.884,-0.631,0.221,2.57,2.37,-0.857,-0.886,0.811,0.288,-0.331,0.391,-0.864,3.32
TCTGCTAGGTCTACGATGGTCAGCTAATCTGCTA,-0.634,-0.811,-1.12,-0.871,-0.759,-0.453,-0.582,-0.0115,1.48,0.437,0.395,-0.0472,-1.03,-0.797,-2.36,-0.731,-1.3,-1.07,-0.904,-0.194
CCGACTGGGGCAGAAAGGTTACCGTACCATCCGG,0.26,0.695,-0.0357,1.01,-1.05,2.4,1.54,2.95,0.724,2.38,1.72,2.39,-1.2,-1.01,0.541,1.02,-0.429,1.79,-0.282,1.84
CGTCCAAGGTCAAAGGTAAGTGAAGAGATGACGG,7.07,5.81,0.609,4.33,0.945,6.03,7.34,7,5.4,6.76,3.99,4.46,0.556,-0.194,2.19,4.69,0.799,5.9,0.423,5.23
AGTCAAGGTTCAGGACGAGGTAACGTAAAGCACG,2.68,1.82,0.192,1.05,-0.0826,2.34,1.97,2.16,0.624,1.34,-0.591,0.701,-0.373,0.579,0.61,1.35,0.133,1.95,0.0883,2.38
AGTCAAAGTTCTCTAGGTAACGTAAGATTCAGCT,0.109,-0.065,0.22,0.0719,-0.356,0.668,0.831,1.19,0.092,0.81,1.68,2.51,0.928,0.591,0.225,0.000883,0.167,0.366,0.183,0.732
GATACAGGGTCAGCTAGAGGCCAGAGGATGGAAA,4.5,3.02,-0.423,2.39,-0.64,4.54,3.7,3.5,1.02,2.16,1.05,2.27,0.0573,-0.276,2.33,3.12,-0.127,4.59,0.2,4.17
ATCTCTAGGTAAAGATAGTTCAGTGACTGCAAAT,0.289,4.19,0.906,0.867,0.656,0.677,0.174,0.437,0.221,0.0894,2.25,1.52,1.25,0.496,0.972,1.06,0.522,0.54,1.52,0.693
CCTTACGGGTCAAGAGGTTATAGCACGACGAGCG,6.14,4.17,0.128,3.63,-0.435,5.58,5.44,5.64,2.4,4.29,2.73,3.77,0.866,0.102,2.77,3.63,0.116,5.26,0.579,4.3
CCTACTGGGCCACAAAAGGTCATTGATTCAGTGA,3.28,5.83,5.25,4.37,0.347,4.79,4.35,4.41,1.88,3.74,5.38,5.41,0.516,0.121,2.8,5.02,1.16,4.9,0.618,3.95
TCTATTAGTTGATTAGGGCAACCCAAACAGCGGA,0.851,0.543,0.334,0.826,0.771,1.09,0.509,1.97,3.86,2.89,1.83,1.56,1.32,1.89,0.811,0.65,0.299,0.776,1.44,0.917
CTAGACAGGTGAAAGGTAACTCAGTCTGGTACGC,0.53,0.864,-0.332,0.732,-0.56,3.4,6.11,6.66,5.12,6.47,1.94,3.43,0.142,0.0221,0.635,0.951,-0.397,1.91,-0.0814,1.22
ATATGTTGGTTACATCCGGGTCATTCAGGCTATG,1.39,1.84,0.976,2.03,1.13,2.43,1.07,1.17,0.492,0.873,1.41,2.24,1.25,1.54,1.46,2.51,1.42,2.55,1.23,1.62
GCTGGTAGGTCAACTGATGGTCAGCTAAAGCTCG,4.7,3.62,0.696,2.66,0.322,4.64,4.59,4.72,1.84,3.71,5.49,5.82,0.658,0.562,3.06,2.3,-0.226,3.53,1.16,4.29
ACAGACAGGTGAGTGAATGTAACTCAGCTGGACG,-0.0424,-0.166,-0.418,-0.486,-0.454,0.0946,0.779,-0.286,-0.216,-0.145,0.386,0.325,-0.206,-0.309,-0.0515,-0.136,0.0208,0.0204,-0.0735,0.384
TCATATAGGTAAGAGGTGAAAGTCGGTGTGGTAA,1.83,1.71,0.368,1.64,-0.0245,4.31,7.08,7.24,6.37,7.94,4.67,4.43,1.44,0.671,1.73,1.31,0.509,2,1.54,1.44
TATACAGAGTCAAAGGCCAGAGTACGAATGTCGA,0.1,0.487,0.0394,0.0721,0.0425,1.1,2.17,2.98,1.53,2.73,-0.677,0.809,0.657,0.798,0.172,0.3,0.152,0.733,-0.267,1.19
CCTCGGAGGACAGAAGGTCAGCGCTGTCCGCTTT,1.68,2.01,0.184,1.17,-0.704,2.2,-0.154,1.57,-0.543,0.613,-0.144,0.0652,-1.29,-1.5,1.24,1.96,-0.497,2.76,0.504,3.68
AGTCAAAGTTCATCGAGGTAACGTAAGATATGCT,6.65,6,4.5,3.72,1.07,5.27,6.71,6.39,3.74,5.59,0.275,3.44,1.15,1.15,2.53,5.38,9.82,3.97,0.864,5.07
CCTACTGGGCCACGAAAGATCATTGATTCAGTGA,-0.333,-0.132,-0.275,-0.437,-0.666,0.946,1.67,1.31,0.112,0.519,5.69,5.25,0.632,-0.411,0.215,-0.421,-0.111,-0.0697,-0.401,0.211
TAGCCTAGGTCAGATCCGGCCAGTATACGCTATA,1.78,1.41,-0.272,1.05,-0.172,1.69,0.79,0.773,-0.199,0.368,0.634,1.52,0.095,-0.353,0.289,1.09,-0.796,1.12,-0.924,3.17
